In PubChem BioAssay AID1159580 (chemical genetic matrix, 2015):
In all, about 5,500 compounds went through this assay and about 2,000 (36%) were called active. Another 18% or so got no clear call; they are omitted. No stated cut-off is given here; in the data, active means normalized growth mostly below about 0.91 (no sharp cut-off); inconclusive means no clear call, values can overlap the other calls; inactive means mostly above about 0.92. The list shows a part of the results.

Experiment: chemical genetic growth profiling, strain panel (AID 1159580);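 further: tested at 20 µM; growth read once vehicle control cultures reached saturation at 30 °C; 1 = growth at the plate median or of vehicle wells; lower values mean less growth of the strain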
Details: growth OD

Measured: normalized growth

CNC(=O)Oc1cccc2c1OC(C)(C)O2
inactive: S. cerevisiae deletion strains, locus YJR043C, strain POL32, hits give low values 1.01 | S. cerevisiae deletion strains, locus YJR075W, strain HOC1, hits give low values 1.01 | S. cerevisiae deletion strains, locus YKL009W, strain mrt4, hits give low values 1.02 | S. cerevisiae deletion strains, locus YKL068W, hits give low values 1 | S. cerevisiae deletion strains, locus YKL085W, strain MDH1 (second series), hits give low values 1 | S. cerevisiae deletion strains, locus YKL085W, strain MDH1, hits give low values 1 | S. cerevisiae deletion strains, locus YKL160W, strain elf1, hits give low values 0.994 | S. cerevisiae deletion strains, locus YKL190W, strain CNB1, hits give low values 1.02 | S. cerevisiae deletion strains, locus YKR001C, strain vps1, hits give low values 1.01 | S. cerevisiae deletion strains, locus YKR026C, strain gcn3, hits give low values 1 | S. cerevisiae deletion strains, locus YKR091W, strain srl3, hits give low values 1 | S. cerevisiae deletion strains, locus YLL001W, strain dnm1, hits give low values 0.992 | S. cerevisiae deletion strains, locus YLL026W, hits give low values 0.998 | S. cerevisiae deletion strains, locus YLL041C, strain sdh2, hits give low values 0.999 | S. cerevisiae deletion strains, locus YLR027C, strain aat2, hits give low values 0.99 | S. cerevisiae deletion strains, locus YLR039C, strain RIC1, hits give low values 1.1 | S. cerevisiae deletion strains, locus YLR058C, strain SHM2, hits give low values 1.02 | S. cerevisiae deletion strains, locus YLR102C, strain apc9, hits give low values 0.991 | S. cerevisiae deletion strains, locus YLR221C, strain rsa3, hits give low values 1 | S. cerevisiae deletion strains, locus YLR258W, strain gsy2, hits give low values 1 | S. cerevisiae deletion strains, locus YLR262C, strain YPT6 (second series), hits give low values 1.03 | S. cerevisiae deletion strains, locus YLR262C, strain YPT6, hits give low values 1.14 | S. cerevisiae deletion strains, locus YLR268W, strain sec22, hits give low values 0.998 | S. cerevisiae deletion strains, locus YLR320W, strain mms22, hits give low values 0.986 | S. cerevisiae deletion strains, locus YLR330W, strain CHS5, hits give low values 1.02 | S. cerevisiae deletion strains, locus YLR342W, strain FKS1 (second series), hits give low values 0.991 | S. cerevisiae deletion strains, locus YLR342W, strain FKS1, hits give low values 0.997 | S. cerevisiae deletion strains, locus YLR357W, strain rsc2, hits give low values 1.05 | S. cerevisiae deletion strains, locus YLR370C, strain arc18, hits give low values 1.01 | S. cerevisiae deletion strains, locus YLR371W, strain rom2, hits give low values 0.989 | S. cerevisiae deletion strains, locus YLR384C, strain iki3, hits give low values 1.01 | S. cerevisiae deletion strains, locus YLR418C, strain cdc73, hits give low values 0.9 | S. cerevisiae deletion strains, locus YML016C, strain PPZ1, hits give low values 1.02 | S. cerevisiae deletion strains, locus YML032C, strain rad52, hits give low values 0.992 | S. cerevisiae deletion strains, locus YML120C, strain ndi1, hits give low values 1.01 | S. cerevisiae deletion strains, locus YML124C, strain tub3, hits give low values 0.998 | S. cerevisiae deletion strains, locus YMR058W, strain fet3, hits give low values 0.999 | S. cerevisiae deletion strains, locus YMR078C, strain ctf18, hits give low values 0.99 | S. cerevisiae deletion strains, locus YMR125W, strain sto1, hits give low values 1 | S. cerevisiae deletion strains, locus YMR129W, hits give low values 0.996 | S. cerevisiae deletion strains, locus YMR205C, strain PFK2, hits give low values 0.976 | S. cerevisiae deletion strains, locus YMR223W, strain ubp8, hits give low values 0.985 | S. cerevisiae deletion strains, locus YMR231W, strain pep5, hits give low values 0.995 | S. cerevisiae deletion strains, locus YMR263W, strain SAP30, hits give low values 1.02 | S. cerevisiae deletion strains, locus YMR307W, strain GAS1, hits give low values 1.05 | S. cerevisiae deletion strains, locus YNL067W, strain RPL9B, hits give low values 1.02 | S. cerevisiae deletion strains, locus YNL071W, strain lat1, hits give low values 1 | S. cerevisiae deletion strains, locus YNL128W, strain TEP1, hits give low values 1.03 | S. cerevisiae deletion strains, locus YNL153C, strain GIM3, hits give low values 1.01 | S. cerevisiae deletion strains, locus YNL209W, strain ssb2, hits give low values 0.996 | S. cerevisiae deletion strains, locus YNL233W, strain BNI4, hits give low values 1.02 | S. cerevisiae deletion strains, locus YNL248C, strain rpa49, hits give low values 0.991 | S. cerevisiae deletion strains, locus YNL250W, strain rad50, hits give low values 0.997 | S. cerevisiae deletion strains, locus YNL271C, strain bni1, hits give low values 1 | S. cerevisiae deletion strains, locus YNL298W, strain CLA4, hits give low values 0.998 | S. cerevisiae deletion strains, locus YNL307C, strain MCK1, hits give low values 0.984 | S. cerevisiae deletion strains, locus YNL322C, strain KRE1 (second series), hits give low values 0.999 | S. cerevisiae deletion strains, locus YNL322C, strain KRE1, hits give low values 1.02 | S. cerevisiae deletion strains, locus YNR049C, strain mso1, hits give low values 1 | S. cerevisiae deletion strains, locus YNR052C, strain pop2, hits give low values 0.996 | S. cerevisiae deletion strains, locus YOL006C, strain TOP1, hits give low values 1.02 | S. cerevisiae deletion strains, locus YOL012C, strain htz1 1.24 | S. cerevisiae deletion strains, locus YOL147C, strain pex11, hits give low values 0.993 | S. cerevisiae deletion strains, locus YOR001W, strain rrp6, hits give low values 0.981 | S. cerevisiae deletion strains, locus YOR061W, strain CKA2, hits give low values 1.02 | S. cerevisiae deletion strains, locus YOR069W, strain VPS5, hits give low values 1.01 | S. cerevisiae deletion strains, locus YOR070C, strain gyp1, hits give low values 0.991 | S. cerevisiae deletion strains, locus YOR080W, strain dia2, hits give low values 1 | S. cerevisiae deletion strains, locus YOR083W, strain WHI5, hits give low values 1 | S. cerevisiae deletion strains, locus YOR106W, strain vam3, hits give low values 0.987 | S. cerevisiae deletion strains, locus YOR136W, strain idh2, hits give low values 0.983 | S. cerevisiae deletion strains, locus YOR144C, strain elg1, hits give low values 0.999 | S. cerevisiae deletion strains, locus YOR184W, strain ser1, hits give low values 1.01 | S. cerevisiae deletion strains, locus YOR265W, strain rbl2, hits give low values 1.01 | S. cerevisiae deletion strains, locus YOR270C, strain vph1, hits give low values 0.953 | S. cerevisiae deletion strains, locus YOR290C, strain snf2, hits give low values 0.959 | S. cerevisiae deletion strains, locus YOR316C, strain cot1, hits give low values 0.995 | S. cerevisiae deletion strains, locus YPL051W, strain arl3, hits give low values 0.997 | S. cerevisiae deletion strains, locus YPL055C, strain LGE1, hits give low values 1.03 | S. cerevisiae deletion strains, locus YPL078C, strain atp4, hits give low values 0.988 | S. cerevisiae deletion strains, locus YPL106C, strain sse1, hits give low values 1.08 | S. cerevisiae deletion strains, locus YPL240C, strain hsp82, hits give low values 1 | S. cerevisiae deletion strains, locus YPL241C, strain CIN2, hits give low values 1.02 | S. cerevisiae deletion strains, locus YPR119W, strain clb2, hits give low values 0.993 | S. cerevisiae deletion strains, locus YPR141C, strain kar3, hits give low values 0.993 | S. cerevisiae deletion strains, locus YPR163C, strain tif3, hits give low values 0.988 | S. cerevisiae deletion strains, locus YPR167C, strain met16, hits give low values 0.993 | S. cerevisiae deletion strains, strain wtn01, hits give low values 0.99 | S. cerevisiae strains, strain wild type, hits give low values 1.01
